Screening results deposited in PubChem BioAssay by National Center for Advancing Translational Sciences (NCATS).
In the library only some 3.1% were active in any assay of this set; here they are far more common.
GBA activity = modulators of human glucocerebrosidase. Potency, µM. AID 360. purified enzyme, resorufin glucoside fluorescence (screen aimed at inhibitors), 20 min. 48,000 compounds, 1.1% hits. P04062; in the data active = potency below about 15 µM; inconclusive = mostly about 16 µM to 33 µM;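 note: the screen sought inhibitors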
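Compounds titrated against 0.2 nM normal enzyme, 30 uM resorufin beta-D-glucopyranoside substrate, citrate/phosphate buffer with taurocholate and tween-20, pH 5.9. Reaction ran 20 min at room temperature; fluorescence (Ex 548/Em 600) gave AC50.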
Casp1 inh = caspase-1 (human) inhibition, allosteric or competitive | P29466 | Caspase-1 enzyme, Ac-WEHD-AFC fluorogenic rate | Potency, µM (series often up to 57.5 µM), hits mostly inhibitors | 75,000 compounds, 0.03% hits | AID 900
Casp7 inh = caspase-7 (human) inhibition, allosteric or competitive; P55210; recombinant caspase-7, Ac-DEVD-AFC fluorescence rate; Potency, µM (highest dose often 57.5 µM), hits mostly inhibitors; 75,000 compounds, 0.02% hits; active = well fitted inhibition curve with a large enough effect in the main read-out, with a control signal flat, not every such curve was filed as active; inconclusive = small, poorly fitted or top-dose-only effect, or a change in a side signal
Bst PK mod = pyruvate kinase (B. stearothermophilus) modulation; purified pyruvate kinase, luminescence ATP production; ribose 5-phosphate activator present at AC10; Potency, µM; AID 361; 51,000 compounds, 1.2% hits; in the data active = potency below about 11 µM; inconclusive = mostly about 12 µM to 25 µM;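 the screen sought inhibitors and activators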
Luciferase inh = inhibitors of firefly luciferase; purified firefly luciferase, luminescence, 8 min; 72,000 compounds, 2.2% hits; Potency, µM (series often up to 57.1 µM), most hits filed as inhibitors; P08659; note: nearly all actives have a fitted effect of over 40% in size
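Substrate buffer containing 10 uM ATP (pH 7.2 imidazole, Mg2+, KCl, detergent, BSA) is dispensed, compound pinned in, then luciferase/luciferin detector mix added. After 8 min at ambient temperature, light output is measured.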
A number is an active result; . = inactive; ? = inconclusive; / = no result given; [ ] = another dose, or the depositor's remark. Unless noted, calls come from the whole dose curve; as a rule, active = well fitted inhibition curve with a large enough effect; inconclusive = small, poorly fitted or top-dose-only effect; inactive = flat fitted curve, though single readings scatter.

SMILES | GBA activity | Casp1 inh | Casp7 inh | Bst PK mod | Luciferase inh
CC(=O)OCC1OC(C#Cc2ccc(F)cc2F)C=CC1OC(C)=O (centres undefined) | / | .[11.5 µM] | .[11.5 µM] | / | /
CCCN1C=CC(=C2C(=O)c3ccccc3C2=O)C=C1 | / | . | . | / | 0.16µM
CCN(c1cccc(C)c1)S(=O)(=O)c1ccc(O)c(C(=O)O)c1 | / | . | . | / | /
COC(=O)c1oc2ccc(OC)cc2c1N | . | . | . | / | ?
O=S(=O)(c1cccc(C(F)(F)F)c1)N1c2ccccc2-n2cccc2[C@H]1c1cccnc1 | / | .[11.5 µM] | .[11.5 µM] | / | .[11.4 µM]
COc1ccccc1Nc1nc(N)nc(CSc2nncn2C)n1 | . | . | . | . | .
Cc1cc(-c2ccccc2)nc(N2CCN(c3ccccn3)CC2)n1 | / | . | . | . | .
CCOC(=O)c1nn(-c2ccc3c(c2)CCN3C(C)=O)cc1O | . | . | . | 9.9 | 10µM
Cc1nc(-c2ccc3c(c2)OCO3)cs1 | / | . | . | / | /
COc1ccc(-c2nc(C#N)c(NCc3ccc(C)cc3)o2)cc1OC | . | . | . | . | .
O=C(NCc1cccnc1)c1c[nH]c2cc3c(cc2c1=O)OCCO3 | . | . | . | . | 13µM
Cc1nn(C(=O)c2ccc3c(c2)OCO3)c(N)c1-c1ccccc1 | / | . | . | / | 2µM
CN(C)c1oc(-c2ccc(OCc3ccccc3)cc2)nc1C#N | . | . | . | 2.77 | .
CCN1C(=S)SC(=O)C1=C1C=C(C)N(CCOC)C(C)=C1 | 14.8 | . | . | / | .
Cc1ccccc1C(=O)Nc1ccc(Br)cn1 | / | . | . | / | 13µM
COc1cc(C(=O)O[C@@H]2CC(C)=CC[C@@]3(C)CC[C@](O)(C(C)C)[C@H]23)ccc1O | / | / | / | / | .[11.4 µM]
COc1ccc(Nc2nc(N)nc(CN3CCOCC3)n2)cc1 | . | . | . | . | .
CCOC(=O)C1=C(C)NC(=O)N[C@@H]1c1coc2cc(C)cc(C)c2c1=O | / | .[11.5 µM] | .[11.5 µM] | / | .[11.4 µM]
Cc1ccc(NC(=O)c2ccccc2F)nc1 | . | . | . | . | 25µM
CC1=CC(=C2C(=O)c3ccccc3C2=O)C=C(C)O1 | . | ? | . | . | .
Cc1ccc(Nc2nc(N)nc(CSc3nccn3C)n2)cc1 | . | . | . | / | 20µM
O[C@@H](c1cc(-c2ccc(Cl)cc2)nc2ccccc12)[C@@H]1CCCCN1 | / | .[11.5 µM] | .[11.5 µM] | / | .[11.4 µM]
CN(C)CCNC(=O)c1ccc(-n2c(=O)c(=O)[nH]c3ccccc32)cc1 | / | . | . | / | /
O=C(CN1CCN(Cc2ccccc2)CC1)N1CCCc2c1c(=O)oc1ccc(O)cc21 | 14 | . | . | . | .
CN1CCN(c2nc(C(N)=O)cc(-c3ccccc3)n2)CC1 | / | / | / | 10.6 | .
SMILES | GBA activity | Casp1 inh | Casp7 inh | Bst PK mod | Luciferase inh
COc1ccccc1N1CCN(S(=O)(=O)c2cccc3nsnc23)CC1 | . | . | . | 7.4 | .
COC(=O)C1=C(C)NC(C)=C(C(=O)OCCN(C)Cc2ccccc2)[C@@H]1c1cccc([N+](=O)[O-])c1 | / | . | . | / | .
CCC(C)(C)C(=O)O[C@@H]1C[C@@H](C)C=C2C=C[C@H](C)[C@H](CC[C@@H]3C[C@@H](O)CC(=O)O3)[C@H]21 | / | . | . | / | .
CCOC(=O)CCN1CCN(C(=O)c2ccc(-n3c(=O)c(=O)[nH]c4ccccc43)cc2)CC1 | / | . | . | / | /
Cc1cc(C)c(C)c(S(=O)(=O)NCCC(=O)O)c1C | / | . | . | / | /
Cc1cc(C)c(/C=C2/C(=O)Nc3ccccc32)[nH]1 | / | . | . | / | .
CCC(C)C(=O)N1CCc2cc(-c3csc(N)n3)ccc21 (centres undefined) | ? | . | . | 8.1 | 10µM
Cn1c(-c2ccc3ccccc3n2)nc2cnccc21 | . | ? | . | ? | 13µM
CC[C@H](C)C(=O)O[C@@H]1CCC=C2C=C[C@H](C)[C@@H](CC[C@H]3C[C@@H](O)CC(=O)O3)[C@H]21 | / | / | / | / | .
COc1ccc(N/C(N)=N/c2nc(CSc3ccc(C)cc3)cc(=O)[nH]2)cc1 | 9.7 | . | . | . | .
COc1ccc(O)c(C(=O)CC(=O)c2ccc(F)cc2)c1 | / | . | . | / | 25.1µM
C#CCCCO/N=C1/C[C@@H](O)[C@@H](O)[C@@H]2[C@@H]3C(=O)N(C4CCCCC4)C(=O)[C@H]3CC[C@H]12 | / | .[11.5 µM] | .[11.5 µM] | / | .[11.4 µM]
Cc1ccc(-n2cc3c(=O)n(C)c(=O)n(C)c3c2)cc1C | . | . | . | 10 | .
Nc1nc2ccc(N3CCOCC3)cc2s1 | . | . | . | . | 16µM
O=C1OC2(CCCCC2)OC(=O)C1=CNc1ccc2c(c1)OCO2 | . | . | . | . | .
O=C(Nc1ccc2sccc2c1)c1ccc(Cl)s1 | / | . | . | / | 1.6µM
COc1ccc(OCCCSc2ncccn2)cc1 | / | . | . | / | ?
Cc1ccc(NCc2nc3ccccc3n2C)cc1 | . | . | . | ? | 13µM
OC[C@H](CCc1c[nH]c2ccccc12)c1c[nH]c2ccccc12 | / | .[11.5 µM] | .[11.5 µM] | / | .[11.4 µM]
CN(C)c1oc(-c2cccs2)nc1C#N | / | / | / | . | .
COCCn1c(C)cc(C(=O)CSc2nnc3ccccn23)c1C | / | . | . | / | 10µM
C[C@H](CN(C)C)C(=O)c1ccccc1C(=O)O | / | .[11.5 µM] | .[11.5 µM] | / | .[11.4 µM]
CNC(=O)c1cc2cc(OC)ccc2oc1=N | . | / | ? | / | .
O=C(Nc1cccc(Cn2cccn2)c1)c1cc2c(s1)CCCC2 | . | . | . | . | 12.6µM
N=c1n(CCO)c2ccccc2n1CCOc1ccccc1 | 6 | . | . | . | .
SMILES | GBA activity | Casp1 inh | Casp7 inh | Bst PK mod | Luciferase inh
O=[N+]([O-])c1ccc2c(N=Nc3ccc4ccccc4c3O)c(O)cc(S(=O)(=O)O)c2c1 | / | .[11.5 µM] | .[11.5 µM] | / | .[11.4 µM]
CCCCc1ccc(-c2nc(-c3ccncc3)no2)cc1 | / | . | . | / | .
Oc1ccc(Nc2nc(NCC3CCCO3)c3ccccc3n2)cc1 (centres undefined) | ? | . | . | / | .
c1ccc(-c2ccc(-c3nc(-c4cccnc4)no3)cc2)cc1 | / | . | . | / | 3.2µM
N#Cc1nc(-c2ccc(OCc3ccccc3)cc2)oc1NCc1cccnc1 | . | . | . | / | .
CN1CCN(CCCBr)CC1 | / | .[11.5 µM] | .[11.5 µM] | / | .[11.4 µM]
CCCOc1ccc(-c2nc(C#N)c(N3CCN(C)CC3)o2)cc1 | / | . | . | 7.3 | .
COc1ccc(N2CCN(Cc3nc(N)nc(Nc4ccc(C)c(Cl)c4)n3)CC2)cc1 | 4 | . | . | . | .
N#CCSc1nc2ccc(N3CCCCC3)cc2c(=O)n1Cc1ccccc1 | 15.2 | ? | . | . | .
CCOc1ccccc1N1CCN(S(=O)(=O)c2ccc(Cl)s2)CC1 | . | . | . | ? | .
CC(=O)c1c(C)[nH]c(C(=O)NCc2ccccn2)c1C | . | . | . | . | .
O=C(NC1=NCCS1)c1ccc(-c2ccc(Cl)cc2)o1 | ? | . | . | 5.38 | 7.94µM
CC(C)(C)c1ccc(C(=O)Nc2cnccn2)cc1 | . | . | . | 5.6 | 4µM
O=C1C(C=NCCN2CCOCC2)=C(O)c2ccccc21 | / | . | . | / | 13µM
C[C@@H]1C[C@@H]2[C@H]3CCC4=CC(=O)C=C[C@]4(C)[C@]3(Cl)[C@@H](O)C[C@@]2(C)[C@@]1(O)C(=O)CO | / | . | . | / | .
O=c1c2c(nc3c(-c4ccc(Cl)cc4)c[nH]n13)CCCC2 | 6.5 | . | . | 3.2 | .
CCOC(=O)c1sc(NC(=O)c2c(C)nn(Cc3ccccc3)c2C)cc1C | . | . | . | / | 5.01µM
N#Cc1nc(-c2ccc(OCc3ccc(Cl)cc3)cc2)oc1NCc1cccnc1 | . | . | . | 2.66 | .
